Inconclusive results are not listed. Where a structure was tested more than once in an assay, its records may differ in their call. The source made the active and inactive calls. Unless noted, the call rests on the fitted dose curve.

The target in assay [1] is Gonadotropin-releasing hormone receptor (Homo sapiens) (UniProt P30968). The assay can be described thus: Human gonadotropin-releasing hormone receptor (GnRHR) small molecule agonists, calcium flux assay in GnRHR-HEK293 cells (AID 1920063). Further: nearly all actives have a fitted effect of over 35% in size. The procedure, abridged: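 Compounds dissolved in DMSO are pin-transferred onto dye-loaded GnRHR-HEK293 cells, which were seeded 18 h before at 37 C/5% CO2. Calcium signal is read as fluorescence intensity at 1 s intervals for 3 min.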

Assay [2] deals with KiSS-1 receptor (Homo sapiens) (UniProt Q969F8). In words: Human kisspeptin (KISS1R) small molecule agonists, calcium flux assay in KISS1R-HEK293 cells (AID 1920064; active means well fitted activation curve with a large enough effect in the repeat runs). The procedure, abridged: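 Cell line: HEK293, stable human KISS1R. Dye loading 1 h at 37 C after 18 h culture. Read: kinetic fluorescence, 480/540 nm, 3 min at 1 s intervals.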
Assay [3] can be described thus: G protein-coupled receptor (GPCR) small molecule agonists, calcium flux assay: HEK293 wild type cell line counter screen (AID 1920065). The procedure, abridged:
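Tox21 10K compounds, 15 concentrations each in triplicate, pin-transferred in DMSO onto dye-loaded cells; kinetic read at 480/540 nm for 3 min, 1 s intervals.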
(A change in cytosolic calcium serves as a functional read-out for many receptors and channels.)

Assay [4] can be described thus: p53 small molecule agonists, cell-based qHTS assay with human liver microsomes (AID 1963577).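 Further: p53 response element beta-lactamase reporter cells with liver microsomes plus NADPH.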 The procedure, abridged: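 Steps: plate p53RE-bla cells, incubate 5 h at 37 C; add compound in DMSO; add microsomes (0.5 mg/mL final) and NADPH (0.5 mg/mL final); incubate 16 h at 37 C; add LiveBLAzer, 2 h RT; read fluorescence.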
Assay [5] is described as follows: p53 small molecule agonists, cell-based qHTS assay with rat liver microsomes (AID 1963578). The procedure, abridged:
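Metabolic activation is supplied by rat liver microsomes with NADPH (each 0.5 mg/mL final). p53RE-bla cells incubate with compound 16 h at 37 C; reporter activity is measured by LiveBLAzer fluorescence.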
In general terms: qHTS replaces the single test concentration by a dilution series.

Assay [6] is described as follows: p53 small molecule agonists, cell-based qHTS assay with human liver microsomes: qHTS cell viability counter screen (AID 1963579). Further: nearly all actives have a fitted effect of over 45% in size. The procedure, abridged: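 After the 460/530 nm beta-lactamase read, CellTiter-Glo was added to the same wells and luminescence measured after 30 min at room temperature, giving viability of p53RE-bla cells treated 16 h with compounds plus microsomes and NADPH.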

Assay [7] is described as follows: p53 small molecule agonists, cell-based qHTS assay with rat liver microsomes: qHTS cell viability counter screen (AID 1963580). Further: nearly all actives have a fitted effect of over 45% in size. The procedure, abridged:
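Cytotoxicity counter screen: intracellular ATP read by CellTiter-Glo luminescence in the p53 reporter wells. HCT-116 p53RE-bla cells were treated for 16 h at 37 C alongside rat liver microsomes and NADPH, each 0.5 mg/mL final.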

A short description of assay [8]: p53 small molecule agonists, cell-based qHTS assay (AID 1963582; active means well fitted activation curve with a large enough effect in the signal ratio in the repeat runs, not every such curve was filed as active; the % refers to the signal ratio). The procedure, abridged:
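16 h compound exposure (37 C) of p53 response element–bla cells, preceded by 5 h recovery at 37 C/5% CO2; read-out via LiveBLAzer B/G FRET substrate, 2 h RT, fluorescence intensity.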

Assay [9] addresses 5-hydroxytryptamine receptor 2A (Homo sapiens) (UniProt P28223). In words: 5-hydroxytryptamine receptor 2A (HTR2A) small molecule antagonists, cell-based qHTS assay (AID 1963586). Further: nearly all actives have a fitted effect of over 45% in size. Further: potency means the concentration at half of the fitted maximal effect. The procedure, abridged: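 CHO cells stably expressing human HTR2A were plated for 18 h at 37 C, then loaded with calcium dye for 1 h. Compounds were preincubated 5 min at room temperature before DOI (4 nM solution) was added. Kinetic fluorescence was read for 3 min.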

Assay [10] shares this target. The assay can be described thus: 5-hydroxytryptamine receptor 2A (HTR2A) small molecule agonists, cell-based qHTS assay (AID 1963587). Further: nearly all actives have a fitted effect of over 30% in size. The procedure, abridged: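 Kinetic calcium-flux fluorescence (2 min, 1 sec intervals) after compound addition in agonist mode. HTR2A-CHO cells were cultured 18 h, then dye-loaded 1 h at 37 C.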
For assay [11], the target named is Muscarinic acetylcholine receptor M1 (Homo sapiens) (UniProt P11229). The assay can be described thus: Cholinergic receptor muscarinic 1 (CHRM1) small molecule agonists, cell-based qHTS assay (AID 1963589). Further: nearly all actives have a fitted effect of over 35% in size. The procedure, abridged:
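Homogeneous fluorescence calcium flux, agonist mode. Human M1-expressing CHO cells; compound dosed at 15 concentrations, three independent runs; signal sampled every 1 sec.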

The nature of assay [12]: cAMP Responsive Elements (CRE) small molecule agonists, cell-based qHTS assay (AID 1963590). The procedure, abridged:
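HEK 293T cells stably bearing CRE-bla were plated at 2,000 cells per well and rested 18 h. Compounds, positive controls or DMSO were added for 3 h at 37 C. LiveBLAzer B/G substrate was then loaded for 2 h at room temperature.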

The nature of assay [13]: cAMP Responsive Elements (CRE) small molecule antagonists, cell-based qHTS assay (AID 1963591; active means well fitted inhibition curve with a large enough effect in the signal ratio in the repeat runs, not every such curve was filed as active; the % refers to the signal ratio). The procedure, abridged: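 First, CRE-bla HEK293T cells settled 18 h at 37 C. Next, compound and 0.25 uM final NKH477 were applied for 3 h. Last, LiveBLAzer B/G substrate was loaded for 2 h at room temperature.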
The target in assay [14] is Beta-2 adrenergic receptor (Homo sapiens) (UniProt P07550). The assay can be described thus: Adrenergic beta2 receptor (ADRB2) small molecule antagonists, cell-based qHTS assay (AID 1963592). Further: series mostly up to about 92 µM; nearly all actives have a fitted effect of over 50% in size. The procedure, abridged:
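Assay format: CHO-ADRB2 cells, 18-20hr seeding at 37C/5% CO2, then compound plus 1nM isoproterenol agonist mix for 0.5hr RT. Homogeneous time-resolved fluorescence cAMP detection after 1hr, expressed as 665/615 nm ratio.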

In assay [15] the target is D(2) dopamine receptor (Homo sapiens) (UniProt P14416). In words: Dopamine D2 receptor (DRD2) small molecule agonists, cell-based qHTS assay (AID 1963594). Further: nearly all actives have a fitted effect of over 35% in size. The procedure, abridged: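 cAMP accumulation in DRD2-HEK293 cells measured by HTRF after 1 h detection; compounds added 10 min before NKH477 (200nM […]) forskolin-analogue stimulation, 30 min at room temperature, with Ro20-1724 present at 0.1 mM final.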

Assay [16] shares this target. The assay can be described thus: Dopamine D2 receptor (DRD2) small molecule antagonists, cell-based qHTS assay (AID 1963595; active means well fitted inhibition curve with a large enough effect in the signal ratio in the repeat runs, with a control signal flat; the % refers to the signal ratio). The procedure, abridged: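 HEK293 cells stably expressing DRD2, preincubated with 0.1 mM Ro20-1724 and compounds 10 min, were stimulated with 200 nM NKH477 plus 12 nM quinpirole for 30 min at room temperature; cAMP measured by HTRF (665/620 nm).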

A short description of assay [17]: p53 small molecule agonists, cell-based qHTS assay: qHTS cell viability counter screen (AID 1963581). Further: nearly all actives have a fitted effect of over 45% in size. The procedure, abridged:
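ATP content measured by luminescence in HCT-116 p53RE-bla cells treated 16 h at 37 C, same wells as the reporter screen.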

The target in assay [18] is Muscarinic acetylcholine receptor M1 (Homo sapiens) (UniProt P11229). The assay can be described thus: Cholinergic receptor muscarinic 1 (CHRM1) small molecule antagonists, cell-based qHTS assay (AID 1963588). Further: nearly all actives have a fitted effect of over 40% in size. The procedure, abridged: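 Compounds were tested at 15 concentrations in three independent runs. Dye-loaded CHRM1-CHO cells were exposed 5 min at room temperature before stimulation by acetylcholine added at 50nM. Intracellular calcium was read kinetically on FDSS for 3 min.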

Assay [19] has as its target Beta-2 adrenergic receptor (Homo sapiens) (UniProt P07550). The assay can be described thus: Adrenergic beta2 receptor (ADRB2) small molecule agonists, cell-based qHTS assay (AID 1963593).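 Further: CHO cells stably overexpressing human ADRB2.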 The procedure, abridged: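 CHO cells stably over-expressing ADRB2 were plated overnight at 37C, then dosed with compounds plus a stimulation mix containing 100uM IBMX and 25uM Ro-20-1724 for 0.5hr at room temperature. cAMP was measured by HTRF competition, 1hr.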

Chain of D(2) dopamine receptor (Homo sapiens) (P14416 whole entry, looked up): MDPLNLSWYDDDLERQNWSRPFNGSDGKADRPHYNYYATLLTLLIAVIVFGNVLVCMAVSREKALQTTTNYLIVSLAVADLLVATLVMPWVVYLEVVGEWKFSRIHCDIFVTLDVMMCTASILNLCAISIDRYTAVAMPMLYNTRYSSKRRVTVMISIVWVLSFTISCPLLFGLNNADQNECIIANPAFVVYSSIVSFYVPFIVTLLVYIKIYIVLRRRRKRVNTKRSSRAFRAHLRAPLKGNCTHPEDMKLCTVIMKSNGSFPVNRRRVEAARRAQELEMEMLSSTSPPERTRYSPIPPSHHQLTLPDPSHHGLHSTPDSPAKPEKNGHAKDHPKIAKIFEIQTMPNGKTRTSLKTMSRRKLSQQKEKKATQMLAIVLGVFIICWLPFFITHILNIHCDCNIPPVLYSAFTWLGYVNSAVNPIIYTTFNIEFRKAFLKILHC
Chain of 5-hydroxytryptamine receptor 2A (Homo sapiens) (P28223 whole entry, looked up): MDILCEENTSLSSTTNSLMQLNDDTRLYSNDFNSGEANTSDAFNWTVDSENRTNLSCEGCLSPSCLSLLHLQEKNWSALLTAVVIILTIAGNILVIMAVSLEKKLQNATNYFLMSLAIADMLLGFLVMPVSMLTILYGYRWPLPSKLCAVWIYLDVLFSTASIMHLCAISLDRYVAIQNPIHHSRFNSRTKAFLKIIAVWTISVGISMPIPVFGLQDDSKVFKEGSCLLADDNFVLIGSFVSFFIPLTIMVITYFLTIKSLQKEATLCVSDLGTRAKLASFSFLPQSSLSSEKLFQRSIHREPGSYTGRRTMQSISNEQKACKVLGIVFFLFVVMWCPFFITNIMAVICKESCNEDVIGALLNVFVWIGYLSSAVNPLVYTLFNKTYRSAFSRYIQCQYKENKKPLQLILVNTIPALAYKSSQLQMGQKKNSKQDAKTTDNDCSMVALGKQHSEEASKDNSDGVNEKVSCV
Chain of Beta-2 adrenergic receptor (Homo sapiens) (P07550 whole entry, looked up): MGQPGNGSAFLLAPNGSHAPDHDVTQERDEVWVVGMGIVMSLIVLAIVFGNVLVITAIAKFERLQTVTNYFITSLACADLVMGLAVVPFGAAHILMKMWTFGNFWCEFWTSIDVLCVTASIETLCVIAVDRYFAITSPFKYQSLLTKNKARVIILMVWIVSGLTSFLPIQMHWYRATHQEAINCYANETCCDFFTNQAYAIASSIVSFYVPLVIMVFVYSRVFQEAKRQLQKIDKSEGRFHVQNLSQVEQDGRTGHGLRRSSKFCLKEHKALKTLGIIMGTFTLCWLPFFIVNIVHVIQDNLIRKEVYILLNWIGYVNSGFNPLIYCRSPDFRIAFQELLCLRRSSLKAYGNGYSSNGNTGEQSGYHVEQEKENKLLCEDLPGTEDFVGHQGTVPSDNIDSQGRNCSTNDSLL
Chain of Gonadotropin-releasing hormone receptor (Homo sapiens) (P30968 whole entry, looked up): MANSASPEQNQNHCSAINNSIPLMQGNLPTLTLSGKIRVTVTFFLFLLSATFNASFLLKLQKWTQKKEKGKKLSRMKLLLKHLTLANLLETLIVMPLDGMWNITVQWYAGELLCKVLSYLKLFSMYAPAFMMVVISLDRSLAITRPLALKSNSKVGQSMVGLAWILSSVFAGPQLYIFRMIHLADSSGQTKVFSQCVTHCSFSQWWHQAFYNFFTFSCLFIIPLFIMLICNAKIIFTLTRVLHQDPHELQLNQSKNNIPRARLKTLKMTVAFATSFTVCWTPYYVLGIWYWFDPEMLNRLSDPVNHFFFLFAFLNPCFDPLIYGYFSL
Chain of Muscarinic acetylcholine receptor M1 (Homo sapiens) (P11229 whole entry, looked up): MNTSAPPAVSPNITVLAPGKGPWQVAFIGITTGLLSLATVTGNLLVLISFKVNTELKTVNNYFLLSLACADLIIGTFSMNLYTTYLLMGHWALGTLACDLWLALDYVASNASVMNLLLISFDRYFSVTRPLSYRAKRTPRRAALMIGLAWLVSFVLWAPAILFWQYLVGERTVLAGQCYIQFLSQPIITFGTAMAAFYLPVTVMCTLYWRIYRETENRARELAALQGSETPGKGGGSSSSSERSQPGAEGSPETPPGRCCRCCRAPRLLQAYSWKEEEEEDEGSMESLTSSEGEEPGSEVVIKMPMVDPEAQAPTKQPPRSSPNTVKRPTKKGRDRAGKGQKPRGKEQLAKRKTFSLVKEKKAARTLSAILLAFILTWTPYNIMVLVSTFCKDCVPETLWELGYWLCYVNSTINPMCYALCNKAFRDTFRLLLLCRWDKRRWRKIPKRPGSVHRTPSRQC
Chain of KiSS-1 receptor (Homo sapiens) (Q969F8 whole entry, looked up): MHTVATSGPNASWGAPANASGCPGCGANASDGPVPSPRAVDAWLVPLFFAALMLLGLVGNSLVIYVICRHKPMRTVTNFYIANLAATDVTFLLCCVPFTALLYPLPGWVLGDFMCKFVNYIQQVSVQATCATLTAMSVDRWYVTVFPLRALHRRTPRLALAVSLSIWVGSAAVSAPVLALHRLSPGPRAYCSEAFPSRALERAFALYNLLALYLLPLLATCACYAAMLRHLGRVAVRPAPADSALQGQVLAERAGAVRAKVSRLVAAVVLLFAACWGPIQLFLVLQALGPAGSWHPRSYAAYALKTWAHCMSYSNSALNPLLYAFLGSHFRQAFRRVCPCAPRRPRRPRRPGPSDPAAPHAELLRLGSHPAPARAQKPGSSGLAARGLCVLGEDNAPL

As to `CCC(C)c1cc([N+](=O)[O-])cc([N+](=O)[O-])c1O` (stereo unspecified), the Potency result in [1], in assay [2], in assay [3], in assay [4], in assay [5] and in [6] was “inactive” each time. Also, the Potency result in [7], in assay [8], in assay [9], in [10], in assay [11] and in assay [12] was “inactive” each time. Further, the Potency entry in assay [13], in [14], in [15] and in [16] was “inactive” each time.
For `CCCCOCC1CO1` (stereo unspecified), the Potency result in assay [1], in assay [2], in [3], in assay [4], in assay [5] and in [6] was “inactive” throughout. The Potency entry in [7], in assay [17], in assay [8], in assay [9], in assay [10] and in assay [11] was “inactive” throughout. Further, the Potency result in [13], in [14], in [15] and in [16] was “inactive” throughout.
Turning to `OC[P+](CO)(CO)CO`, the Potency result in assay [1], in assay [2], in [3], in assay [4], in assay [5] and in [6] was “inactive” in each case. In addition, the Potency entry in [17], in assay [8], in [9], in assay [18], in assay [12] and in assay [13] was “inactive” each time. For the same compound, the Potency result in [14], in assay [15] and in assay [16] was “inactive” in each case.
Consider `ClCc1ccccc1CCl`, for which the Potency result in assay [1], in assay [2], in assay [3], in [4], in assay [5] and in assay [6] was “inactive” throughout. For the same compound, the Potency entry in assay [7], in assay [17], in assay [9], in [10], in assay [18] and in [11] was “inactive” each time. Also, the Potency result in [12], in assay [13], in assay [14], in [15] and in assay [16] was “inactive” each time.
As for `CC(C)(c1ccc(OCC2CO2)cc1)c1ccc(OCC2CO2)cc1` (stereo unspecified), the Potency result in assay [1], in [2], in [3], in assay [4], in assay [5] and in [6] was “inactive” each time. Besides, the Potency entry in assay [7], in [17], in assay [9], in assay [10], in [18] and in assay [11] was “inactive” in each case. Besides, the Potency result in assay [12], in [14], in assay [15] and in [16] was “inactive” each time.
Regarding `c1ccc(C2CO2)cc1` (stereo unspecified), the Potency entry in assay [1], in assay [2], in assay [3], in assay [4], in [5] and in assay [6] was “inactive” each time. In addition, the Potency entry in [7], in assay [17], in assay [8], in assay [10], in assay [18] and in assay [12] was “inactive” each time. Further, the Potency result in assay [13], in [14], in assay [19], in assay [15] and in assay [16] was “inactive” each time. Besides, in assay [9], the Potency is 4.8 nM (active) and inactive.
Turning to `Clc1ccc(C(Cl)(Cl)Cl)cn1`, the Potency result in assay [1], in assay [2], in assay [3], in [4], in assay [5] and in assay [6] was “inactive” throughout. Also, the Potency entry in assay [7], in [17], in assay [8], in assay [9], in [10] and in [18] was “inactive” throughout. Also, the Potency entry in [11], in assay [12], in [13], in assay [14], in [15] and in assay [16] was “inactive” in each case.
